Bioassay records (PubChem BioAssay)
A selection: hits, their analogues and other compounds. The true share with any hit is near 3%.
SNCA viab count: GF-AFC viability counterscreen for inhibitors of alpha-synuclein gene (SNCA) expression; HEK-293-SNCA-luc viability, GF-AFC fluorescence, 24 h; Potency, µM (top dose mostly 57.1 µM), inactives show at the highest dose activity change, negative = cytotoxicity, most hits filed as cytotoxic; actives 0.12% (n = 150,000);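 note: potency is the fitted concentration of half-maximal effect; 0% = DMSO-treated cells and -100% = medium-only wells without cells; nearly all actives have a fitted effect of over 30% in size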
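Cytotoxicity counterscreen: after 24 h compound treatment of genome-edited SNCA-luciferase HEK-293 cells, live-cell protease substrate GF-AFC read by fluorescence after 30 min; activity scaled between DMSO (0%) and medium-only (-100%), curves Hill-fitted.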
SNCA expr inh: Primary qHTS assay for inhibitors of alpha-synuclein gene (SNCA) expression | Potency, µM (doses to about 57.2 µM), without a hit: at the top dose activity change, negative = inhibition, hits mostly inhibitors | actives 0.17% (n = 140,000) | HEK-293 SNCA-luciferase knock-in, luminescence, 24 h;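 note: potency is the fitted concentration of half-maximal effect; plate controls were DMSO cells for no effect and cell-free wells for full effect; nearly all actives have a fitted effect of over 45% in size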
IP6K1 inh: Primary qHTS assay for small molecule inhibitors of Inositol hexaphosphate kinase 1 (IP6K1). actives 0.81% (n = 140,000). activity change, % (series mostly up to about 58 µM). Inositol hexakisphosphate kinase 1 (Homo sapiens), Q92551. AID 1645851, 2021. IP6K1 kinase, ADP-Glo luminescence, 2 h; hits give low values; in the data active = activity change below about -25%; note: % is set by controls: 0 for no effect and ±100 for the full control effect
Target sequence (Q92551 whole entry, looked up): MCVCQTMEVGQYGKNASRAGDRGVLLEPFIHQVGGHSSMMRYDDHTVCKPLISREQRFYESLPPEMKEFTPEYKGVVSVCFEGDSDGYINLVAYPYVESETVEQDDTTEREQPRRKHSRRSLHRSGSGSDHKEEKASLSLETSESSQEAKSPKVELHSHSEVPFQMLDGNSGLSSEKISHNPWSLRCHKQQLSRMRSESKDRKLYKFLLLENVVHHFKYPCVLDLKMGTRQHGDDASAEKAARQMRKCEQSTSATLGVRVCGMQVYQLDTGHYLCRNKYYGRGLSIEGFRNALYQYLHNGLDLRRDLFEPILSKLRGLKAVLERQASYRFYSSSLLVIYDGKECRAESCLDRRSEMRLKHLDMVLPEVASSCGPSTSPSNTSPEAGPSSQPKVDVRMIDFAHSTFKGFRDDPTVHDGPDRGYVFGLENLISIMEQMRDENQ
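ADP-Glo luminescence measures ADP made by human IP6K1 during a 2 h RT reaction with ATP/IP6 (mix at 1.3 mM/130 uM); top library doses 57.5 and 19.1 uM final.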
KDM5B inhibitor: Primary screen for KDM5B Histone Demethylases FDH-coupled qHTS | KDM5B demethylase, FDH-coupled NADH fluorescence (FDH is formaldehyde dehydrogenase) | actives 2.6% (n = 220,000) | Potency, µM (series often up to 57.7 µM), hits mostly inhibitors | AID 1347165, 2019; note: potency is the fitted concentration of half-maximal effect; 0% is about no effect; nearly all actives have a fitted effect of over 70% in size
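Measured: NADH fluorescence change, 30 min, RT. System: KDM5BΔAP 200 nM final, H3K4me3 peptide, α-KG, Fe(II), ascorbate, NAD⁺ plus FDH, pH 7.5 HEPES. Compounds: titrated, 10 min pre-incubation with enzyme.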
The depositor's hits bear a star; [ ] = remark or other dose. Unless noted, calls come from the whole dose curve; as a rule, active = well fitted curve in the direction sought with a large enough effect; inconclusive = small, poorly fitted or top-dose-only effect, or another doubt; inactive = no such curve, though single readings can be large; an effect the other way counts as inactive or inconclusive.

Screening COc1ccc(CN2C(=O)CO[C@H]3CN(c4nccc(C)n4)C[C@H]32)cc1 returned SNCA viab count 1%[87.6 µM], SNCA expr inh -17%[87.6 µM], IP6K1 inh 0 and KDM5B inhibitor 35µM*.
Screening O=C(c1cc2ccccc2[nH]1)N1CCCC(n2cc(-c3nc(-c4ccccc4)no3)nn2)C1 (stereo unspecified) returned SNCA viab count 5%, SNCA expr inh 102%, IP6K1 inh 4 and KDM5B inhibitor 18µM*.
Screening COCCNc1cc(-c2noc([C@@H]3CCCN3CC(C)C)n2)ccn1 returned SNCA viab count -25%[87.6 µM], SNCA expr inh 7%[87.6 µM], IP6K1 inh 8 and KDM5B inhibitor 32µM*.
For CCCCCNC(=O)Cc1csc2nc(C)c(-c3cc(C)n(-c4cc(F)ccc4C)n3)c(=O)n12 the results were SNCA viab count -16%, SNCA expr inh 3%, IP6K1 inh 17 and KDM5B inhibitor 25µM*.
For O=C(C1CCCC1)N1CCN(c2nc3ncccc3o2)CC1 the results were SNCA viab count -5%[87.6 µM], SNCA expr inh -22%[87.6 µM], IP6K1 inh 6 and KDM5B inhibitor 32µM*.
`Cn1ncc(N2CCC(NC(=O)c3ccc4c(c3)OCO4)CC2)cc1=O` gave SNCA viab count -10%, SNCA expr inh 16%, IP6K1 inh 37 and KDM5B inhibitor inactive.
COc1ccccc1-c1nc(C(=O)NC2CC2)n2ccccc12 was read as SNCA viab count -6%[87.6 µM], SNCA expr inh 66%[87.6 µM], IP6K1 inh 18 and KDM5B inhibitor inactive.
For COc1cccc(-c2nc(N3CCOCC3)cc3c2CN(C)C3=O)c1 the results were SNCA viab count 0%[87.6 µM], SNCA expr inh 19%[87.6 µM], IP6K1 inh 7 and KDM5B inhibitor 35µM*.
`Cc1cccc(C)c1-c1cc(C(=O)NCc2cccc(Cl)c2)c2cnn(C)c2n1` gave SNCA viab count -4%, SNCA expr inh -2% and IP6K1 inh 1.
For COc1ccc(OC)c(CN2CCNc3cnc(OCc4cccnc4)cc3C2)c1 the results were SNCA viab count 3%[87.6 µM], SNCA expr inh 22%[87.6 µM], IP6K1 inh -6 and KDM5B inhibitor 40µM*.
`CC(=O)Nc1ccc(NC(=O)C2CC(=O)N(c3n[nH]c4cccc(F)c34)C2)cc1` (stereo unspecified) gave SNCA viab count 1%, SNCA expr inh -6%, IP6K1 inh -12 and KDM5B inhibitor 35µM*.
`CNC(=O)c1ccc2nnc(-c3ccc(Cl)cc3)n2c1` gave SNCA viab count -8%[87.6 µM], SNCA expr inh 41%[87.6 µM] and IP6K1 inh 10.
Screening C#CCNC(=O)c1ccc2oc(-c3ccccn3)nc2c1 returned SNCA viab count 8%, SNCA expr inh -4% and IP6K1 inh -6.
Screening O=C(c1ccc(Cl)cc1)N1CC2(CCN(Cc3c[nH]c4ccccc34)CC2)Cc2ccccc21 returned SNCA viab count inconclusive, SNCA expr inh inconclusive, IP6K1 inh -7 and KDM5B inhibitor inactive.
For O=C(NC1CCCCC1)N1Cc2[nH]cnc2C[C@H]1c1nc(-c2cccc([N+](=O)[O-])c2)no1 the results were SNCA viab count -15%, SNCA expr inh 56%, IP6K1 inh -23 and KDM5B inhibitor 4µM*.
`COc1ccc2[nH]c(C(=O)N3CCN4CCS(=O)(=O)N(C5CC5)C(=O)C4C3)cc2c1` (stereo unspecified) gave SNCA viab count -9%, SNCA expr inh -10%, IP6K1 inh 12 and KDM5B inhibitor 25µM*.
For COc1ccc(OCC(O)CN2CCC(=O)N(CC3CC3)Cc3ccccc32)cc1 (stereo unspecified) the results were IP6K1 inh -7.
For CC(=O)Nc1ccc(C2(C(=O)N3CCN(c4ccccn4)CC3)CCCCC2)cc1 the results were SNCA viab count -4%, SNCA expr inh -4%, IP6K1 inh -8 and KDM5B inhibitor 28µM*.
For Cc1cc(C)cc(NC(=O)Cn2ccn3nc4c(c3c2=O)CCCC4)c1 the results were SNCA viab count 0%, SNCA expr inh 18%, IP6K1 inh -2 and KDM5B inhibitor 35µM*.
For Cc1ccc(-c2nn(CCC(=O)NN3CCOCC3)c(=O)c3ccccc23)cc1 the results were KDM5B inhibitor inactive.
`Cc1cc(C(=O)NC2CC2)c2cc(Br)ccc2n1` gave KDM5B inhibitor inactive.
Screening Cc1noc(C)c1S(=O)(=O)N1CCC(Oc2ccc(-c3noc(C(C)C)n3)cc2)C1 (stereo unspecified) returned SNCA viab count -21%, SNCA expr inh -42% and IP6K1 inh 9.
`O=C(NCCc1ccccc1)c1nc2sccn2c1-c1ccc(F)cc1` gave SNCA viab count -24%, SNCA expr inh 3% and IP6K1 inh 6.
Cc1cc(C(=O)N2CCCC(C(=O)Nc3cccc(-c4cc5ccccc5[nH]4)c3)C2)nn1C (stereo unspecified) was read as SNCA viab count inconclusive, SNCA expr inh inconclusive, IP6K1 inh 11 and KDM5B inhibitor 32µM*.
For O=C(NCCc1ccc(Cl)cc1)c1ccc2nnc(CC3CC3)n2c1 the results were SNCA viab count 6%, SNCA expr inh -5% and IP6K1 inh 3.
`CN(CC(=O)N1CCc2nc3cc(-c4ccccc4)[nH]n3c(=O)c2C1)S(=O)(=O)c1cccs1` gave SNCA viab count 0%, SNCA expr inh -30%, IP6K1 inh 0 and KDM5B inhibitor inconclusive.
`O=C1CC2(CCN(C(=O)C3CCCN(C(=O)Nc4ccc(Cl)cc4)C3)CC2)Oc2ccccc2N1` (stereo unspecified) gave SNCA viab count inconclusive, SNCA expr inh -18% and IP6K1 inh -11.
`CCNc1ncnc2sc3c(c12)CCN(Cc1ccncc1)C3` gave SNCA viab count -25%, SNCA expr inh -32%, IP6K1 inh -8 and KDM5B inhibitor 25µM*.
`O=C(NCc1cccs1)c1nc(-c2ccc(F)cc2)c2ccccn12` gave SNCA viab count 3%, SNCA expr inh 30%, IP6K1 inh 1 and KDM5B inhibitor 28µM*.
COc1ccc(N2CCN(C(=O)CCc3ccnc(N4CCOCC4)c3)CC2)cc1 was read as SNCA viab count 17%, SNCA expr inh -10%, IP6K1 inh 14 and KDM5B inhibitor inconclusive.
`COc1ccc(-c2c(C(=O)NCCCc3ccccc3)nc3sccn23)cc1` gave SNCA viab count -13%, SNCA expr inh -8% and IP6K1 inh 4.
For CCOC(=O)C1CCCN(C(=O)c2ccc3oc(-c4ccncc4Cl)nc3c2)C1 (stereo unspecified) the results were SNCA viab count 10%[12.5 µM], SNCA expr inh 11% and IP6K1 inh 16.
`Cc1ccccc1CN1CC[C@H](c2nnc(-c3ccc(N(C)C)cc3)o2)C1` gave SNCA viab count -1%[87.6 µM], SNCA expr inh 41%[87.6 µM], IP6K1 inh 16 and KDM5B inhibitor 32µM*.
